# In all, about 100,000 compounds went through this assay and about 770 (0.77%) were called active. No stated cut-off is given here; in the data, active means inhibition above about 50%; inactive means the rest. What follows is part of a selection rich in actives, with near analogues and random picks from the rest.
# Target: Gag-Pol polyprotein (Human immunodeficiency virus type 1 group M subtype B (isolate HXB2)) (UniProt P04585)
# Assay: RNase H inhibition, HIV 1 Gag Pol polyprotein, FRET biochemical assay, screening (AID 372)
# Conditions: HIV-1 RT RNase H, FRET RNA/DNA substrate fluorescence; at 10 µM; hits give high values
row,Structure (SMILES),inhibition
1,O=C(Cc1ccc(Cl)cc1)Nc1ccc2oc(-c3ccc(F)cc3)nc2c1,54% (active)
2,COC(=O)CCc1cc(C(C)(C)C)c(O)c(C(C)(C)C)c1,0% (inactive)
3,N#C/C(=C/Nc1cccc(Cl)c1Cl)c1nc(-c2ccc3c(c2)OCO3)cs1,58% (active)
4,O=C(CN1CCSCC1)N/N=C/c1ccc(-c2ccccc2)cc1,7% (inactive)
5,O=C(Nc1ncc(S(=O)(=O)c2ccc([N+](=O)[O-])cc2)s1)c1ccc(Cl)cc1Cl,6% (inactive)
6,Cc1cc(NC(=O)c2ccc(F)cc2)ccc1NC(=O)c1ccccc1,0% (inactive)
7,O=C(COc1ccccc1)Nc1ccc2oc(-c3ccc(Cl)cc3)nc2c1,49% (inactive)
8,O=C(Nc1ccc(O)cc1)c1ccc2c(c1)C(=O)N(c1cccc(N3C(=O)c4ccc(C(=O)Nc5ccc(O)cc5)cc4C3=O)n1)C2=O,54% (active)
9,CCOc1ccc(N(CC(=O)NCCSCc2ccc(Cl)cc2)S(C)(=O)=O)cc1,22% (inactive)
10,CCOc1cc(C)cc2oc(=O)c(Cc3ccccc3)c(C)c12,46% (inactive)
11,CC1=NN(c2cccc(C(=O)O)c2)C(=O)/C1=C\c1ccc(-c2ccc([N+](=O)[O-])cc2)o1,7% (inactive)
12,CCOc1ccc(C(=O)Nc2cc(Cl)cc(Cl)c2)cc1Br,1% (inactive)
13,COc1ccc(S(=O)(=O)n2nnc3ccccc32)c2ccccc12,55% (active)
14,CC(c1ccccc1)c1nnc(NC(=O)Nc2ccc(Cl)cc2Cl)s1 (stereo not drawn),36% (inactive)
15,O=C1S/C(=C/c2ccccc2)C(=O)N1CNc1ccc(I)cc1,3% (inactive)
16,Cc1ccc2nc(-c3ccc(NC(=S)NC(=O)c4ccc(C)c(C)c4)cc3)oc2c1,18% (inactive)
17,S=C(Nc1ccccc1)N1CCN(C(c2ccccc2)c2ccccc2)CC1,56% (active)
18,CCOc1ccccc1C(=O)Nc1cccc(OC)c1,11% (inactive)
19,CCOCCOC(=O)C1=C(C)N(CC)C(=O)NC1c1ccc([N+](=O)[O-])cc1 (stereo not drawn),0% (inactive)
20,CCCCc1ccc(/C(C)=N/Nc2cc(-n3cc(C)cn3)ncn2)cc1,0% (inactive)
21,CC(=O)N(C1=C(N(C)C)C(=O)c2ccccc2C1=O)c1ccc(Br)cc1,1% (inactive)
22,Cc1ccc(N=Cc2cc(Br)cc(Br)c2O)c(C)c1,4% (inactive)
23,O=C(CSc1nc2ccc(N3C(=O)c4ccccc4C3=O)cc2s1)Nc1ccc(Br)cc1,28% (inactive)
24,CC(=O)C1(C)CC(C#N)(C#N)C(C#N)=C1N (stereo not drawn),0% (inactive)
25,Cc1cc(C)cc(OCCNC(=O)c2ccccc2C)c1,5% (inactive)

row,Structure (SMILES),inhibition
1,COc1cccc(/C=C/c2nc3ccccc3c(=O)n2-c2cccc([N+](=O)[O-])c2)c1O,27% (inactive)
2,O=C(N/N=C/c1ccc(O)c(O)c1O)c1ccc(Cl)cc1Cl,61% (active)
3,O=C(CSc1nc2ccc(N3C(=O)c4ccccc4C3=O)cc2s1)c1ccccc1,8% (inactive)
4,CCOc1ccc(N2C(=O)/C(=C/c3ccc(OCc4cccc(C(=O)O)c4)cc3)C(=O)NC2=S)cc1,5% (inactive)
5,CCSc1nnc(NC(=O)c2ccc(Cl)cc2)s1,4% (inactive)
6,Cc1ccccc1-c1nc2cc(NC(=O)Cc3ccc(Cl)cc3)ccc2o1,30% (inactive)
7,O=C(O)c1ccc(-c2cc(Cl)ccc2Cl)o1,0% (inactive)
8,COc1ccc(C(=O)N2CCc3ccccc3C2)cc1,15% (inactive)
9,CCn1c2ccccc2c2cc(C=Nc3ccc(C)c(F)c3)ccc21,0% (inactive)
10,CC(=O)OCCN1C(=O)c2ccc(Oc3cccc(Oc4ccc5c(c4)C(=O)N(CCOC(C)=O)C5=O)c3)cc2C1=O,10% (inactive)
11,COc1ccccc1/C=C\C=N\n1c(-c2ccc(Cl)cc2Cl)n[nH]c1=S,34% (inactive)
12,COc1cccc(/C=N/N2CCN(Cc3cccc4ccccc34)CC2)c1O,8% (inactive)
13,COc1ccc(C(=O)NC(=S)Nc2ccc3oc(-c4ccccc4C)nc3c2)cc1Cl,25% (inactive)
14,COc1cc(/C=C/C(=O)c2c(-c3ccccc3)c3cc(Br)ccc3[nH]c2=O)cc(OC)c1OC,0% (inactive)
15,NN1C(=O)c2ccc3c4c(ccc(c24)C1=O)CC3,0% (inactive)
16,O=C1c2ccc3c4c(ccc(c24)C(=O)N1/N=C/c1ccco1)CC3,3% (inactive)
17,CC(C)(C)C1(O)CC(C(F)(F)F)=NN1C(=O)c1ccc([N+](=O)[O-])cc1 (stereo not drawn),18% (inactive)
18,O=C(Nc1ccc(Cl)cc1Cl)c1ccc(-c2ccccc2)cc1,0% (inactive)
19,COc1ccc(S(=O)(=O)N(CCc2ccccc2)CC(=O)NCC2CCCO2)cc1 (stereo not drawn),2% (inactive)
20,O=C(NC(=S)Nc1cccc(NC(=O)c2ccc(Cl)cc2Cl)c1)c1ccco1,11% (inactive)
21,CN(C)c1ccc(/C=C2\C(=O)N(c3nc(-c4ccc(Cl)cc4)cs3)N=C2c2ccccc2)cc1,37% (inactive)
22,COc1ccc(OC)c(/C=N/NC(=O)CSc2nc3ccccc3n2C)c1,20% (inactive)
23,O=C1/C(=C/c2cccc(O)c2)SC(=S)N1c1cccc(Cl)c1,19% (inactive)
24,OCc1ccc(-c2cccc(Cl)c2)o1,28% (inactive)
25,Cc1ccc(OCC2CNC(=O)O2)cc1 (stereo not drawn),10% (inactive)

row,Structure (SMILES),inhibition
1,Cc1ccc(-c2nc3ccccc3[nH]2)cc1NC(=O)c1cc2ccccc2o1,8% (inactive)
2,O=C(NC(=S)Nc1cccc(-c2nc3cc(Cl)cc(Cl)c3o2)c1)c1ccccc1Cl,19% (inactive)
3,CC1=NN(c2ccc(S(N)(=O)=O)cc2)C(=O)/C1=C\c1ccc(-c2ccc(Cl)cc2)o1,43% (inactive)
4,CC1=C/C(=N/S(=O)(=O)c2ccc(C)cc2)C=C(Cl)C1=O,17% (inactive)
5,O=C(Cn1c(NCCO)nc2ccccc21)c1cccc2ccccc12,21% (inactive)
6,CCOC(=O)c1cnn2c1NC1=C(CCc3ccccc31)C2C(F)(F)F (stereo not drawn),58% (active)
7,Cc1cc2nn(-c3ccccc3)nc2cc1NC(=O)c1cccc([N+](=O)[O-])c1C,16% (inactive)
8,O=C1c2ccccc2C(=O)c2c(O)c([N+](=O)[O-])cc(O)c21,20% (inactive)
9,O=C(Cc1ccc(Cl)cc1)Nc1ccc(-c2nc3cc(Cl)cc(Cl)c3o2)cc1,50% (active)
10,O=C1S/C(=C/c2ccccc2F)C(=O)N1CNc1ccc(I)cc1,57% (active)
11,Cc1cccc(C(=O)N2N=C(c3ccc(F)cc3)CC2(O)C(F)(F)F)c1 (stereo not drawn),0% (inactive)
12,Cc1cc2nn(-c3ccc(Cl)cc3)nc2cc1NC(=O)c1ccc(Cl)cc1Cl,58% (active)
13,O=C(Nc1ccccc1-c1ccccc1)c1ccc2c(c1)C(=O)N(c1ccccc1-c1ccccc1)C2=O,17% (inactive)
14,O=C(N=Nc1c(O)n(CN2CCCCC2)c2ccccc12)c1ccncc1,0% (inactive)
15,COc1ccc(Cl)cc1NC(=O)c1cc(-c2ccccc2)nc2ccccc12,0% (inactive)
16,COc1cc(NC(=O)c2cccc(Cl)c2)ccc1NC(=O)c1cc2ccccc2o1,34% (inactive)
17,COc1ccc(OCCOC(=O)Nc2ccc(Cl)c(Cl)c2)cc1,34% (inactive)
18,O=C(O)/C=C\C(=O)N/N=C/c1ccccc1,4% (inactive)
19,CCOc1cc(C=C2C(=O)NC(=O)NC2=O)ccc1OC(=O)c1cccc2ccccc12,56% (active)
20,O=C(N/N=C/c1ccccc1[N+](=O)[O-])c1cc(O)cc(O)c1,3% (inactive)
21,Cc1ccccc1OCCNc1cc(N2CCOCC2)ccc1[N+](=O)[O-],10% (inactive)
22,CCOc1ccc(N2C(=O)NC(=O)/C(=C/c3cccc4ccccc34)C2=O)cc1,73% (active)
23,COc1ccc(/C=C2/C(=O)NC(=O)N(Cc3ccco3)C2=O)cc1C,12% (inactive)
24,Cc1c(-c2ccc(/C=N/N=C3/NC(=O)CS3)o2)ccc([N+](=O)[O-])c1C,45% (inactive)
25,Cc1ccc2nc(-c3ccc(NC(=O)c4cccc(F)c4)cc3)sc2c1,43% (inactive)

row,Structure (SMILES),inhibition
1,O=[N+]([O-])c1ccc(N/N=C/c2ccc(Cl)c([N+](=O)[O-])c2)cc1,8% (inactive)
2,Cc1c(NC(=O)COc2ccc(Cl)cc2Cl)cccc1-c1nc2cc(Cl)ccc2o1,54% (active)
3,O=C(Nc1nc(-c2ccc(Cl)cc2)cs1)c1ccc([N+](=O)[O-])cc1,51% (active)
4,O=C(Nc1ccc(Cl)cc1)Nc1ccc(-c2ccc(NC(=O)Nc3ccc(Cl)cc3)cc2)cc1,57% (active)
5,O=c1[nH]c2ccccc2c(O)c1-c1ccccc1[N+](=O)[O-],1% (inactive)
6,Cc1ccc(OCCCCNC(C)(C)C)c(C)c1,2% (inactive)
7,CCOC(=O)N(Cc1ccccc1)C(C(=O)O)C(C(=O)O)N(Cc1ccccc1)C(=O)OCC (stereo not drawn),0% (inactive)
8,Nc1c(Cl)cc(Br)c2c1C(=O)c1ccccc1C2=O,6% (inactive)
9,Clc1cccc(Cl)c1OCCCN1CCCC1,7% (inactive)
10,COc1ccc(C(=O)NC(NC(=S)Nc2sc3c(c2C(N)=O)CCCC3)C(Cl)(Cl)Cl)cc1 (stereo not drawn),11% (inactive)
11,CCCCOc1ccc(C(=O)Nc2ccc3c(c2)C(=O)c2ccccc2C3=O)cc1,40% (inactive)
12,O=C(c1ccc(Cl)c(Cl)c1)c1ccc(N2CCOCC2)c([N+](=O)[O-])c1,54% (active)
13,O=C(Nc1ccc(F)cc1F)c1sc2ccccc2c1Cl,16% (inactive)
14,Cc1ccc(NC(=O)c2ccc(Cl)c(Cl)c2)c([N+](=O)[O-])c1,1% (inactive)
15,CCOC(=O)C1=C(C)N=c2s/c(=C/c3ccc(-c4cc([N+](=O)[O-])ccc4OC)o3)c(=O)n2C1c1cccs1 (stereo not drawn),8% (inactive)
16,Cc1ccc(/C=C2\SC(=S)N(CCC(=O)Nc3ccc(S(=O)(=O)Nc4nccs4)cc3)C2=O)cc1,23% (inactive)
17,CCc1c(C)sc(NC(=O)C2CC3CCC2C3)c1C#N (stereo not drawn),21% (inactive)
18,COc1cc(C=C2C(=O)NC(=O)NC2=O)ccc1OCc1c(C)ccc2ccccc12,31% (inactive)
19,COc1ccc(/C=C(\C#N)c2ccc(Cl)cc2)cc1OC,20% (inactive)
20,O=C(NCc1ccccn1)C(=O)Nc1ccc(F)cc1,12% (inactive)
21,N#C/C(=C/Nc1cc(Cl)cc(Cl)c1)c1nc(-c2ccc3c(c2)OCO3)cs1,39% (inactive)
22,CCN(CC)CCN1C(=O)C(=O)/C(=C(/O)c2ccccc2)C1c1cccc([N+](=O)[O-])c1 (stereo not drawn),1% (inactive)
23,CCOc1cc(C(=O)Nc2ccc(OC)c(Cl)c2)cc(OCC)c1OCC,8% (inactive)

# Source: PubChem BioAssay AID372 (MTDP, 2006)
